Measurements as given in PubChem BioAssay (NCI).
About 79,000 compounds went through this panel and 15% of them were active in at least one assay; those are over-represented in the sample as a whole. Activity calls are given as the source filed them. Rule as the data show it: active = growth inhibition above about 70%; inactive = the rest.

Tests used:
[1] = NCI Yeast Anticancer Drug Screen. Data for the rad52 strain (AID 147);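 also: 0% = growth of vehicle-treated control cultures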; conditions: S. cerevisiae rad52 mutant growth inhibition, hits give high values
In short: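 Compounds are applied to a genetically defined yeast strain lacking normal DNA damage repair, and inhibition of growth is expressed relative to cultures given vehicle only.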

[2] = NCI Yeast Anticancer Drug Screen. Data for the wt1 strain (AID 149);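 also: 0% = growth of vehicle-treated wt1 cultures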; conditions: S. cerevisiae wt1 strain (SPY 50644) growth inhibition, hits give high values
In short: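 wt1 strain grown with compound or vehicle; inhibition taken from the growth difference.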

[3] = NCI Yeast Anticancer Drug Screen. Data for the rad50EPP+ strain (AID 151);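 also: 0% = growth of vehicle-treated control cultures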; conditions: S. cerevisiae rad50 mutant strain, hits give high values
In short: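 Compounds were applied to the rad50EPP+ yeast strain, which bears a defined DNA repair alteration, and growth inhibition was determined relative to vehicle-treated cultures.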

[4] = NCI Yeast Anticancer Drug Screen. Data for the mgt1 strain (AID 153); conditions: S. cerevisiae mgt1 mutant growth inhibition, hits give high values
In short: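 Strain: mgt1 yeast, one of a set carrying defined DNA damage repair or cell cycle control alterations. Compound-treated growth compared with vehicle.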

[5] = NCI Yeast Anticancer Drug Screen. Data for the rad50 strain (AID 155);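 also: 0% = growth of vehicle-only cultures of the same strain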; conditions: S. cerevisiae rad50 strain growth inhibition, hits give high values
In short: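 DNA repair mutant yeast, compound exposure, growth read-out; inhibition is taken relative to vehicle.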

[6] = NCI Yeast Anticancer Drug Screen. Data for the mec2-1 strain (AID 157); conditions: S. cerevisiae mec2-1 strain, hits give high values
In short: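 Strain: mec2-1 (DNA repair/cell cycle alteration). Compound exposure, then growth measured; inhibition expressed relative to vehicle.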

[7] = NCI Yeast Anticancer Drug Screen. Data for the rad14 strain (AID 159);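 also: 0% = growth of vehicle-treated control cultures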; conditions: S. cerevisiae rad14 strain growth inhibition, hits give high values
In short: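 DNA repair-defective yeast, compound-exposed; % growth inhibition derived by comparison with vehicle-treated controls.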

[8] = NCI Yeast Anticancer Drug Screen. Data for the sgs1 mgt1 strain (AID 161);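 also: 0% = growth of cultures given vehicle only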; conditions: S. cerevisiae sgs1 mgt1 strain, hits give high values
In short: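 Read-out: growth inhibition vs vehicle controls. Cells: mutant yeast strain deficient in DNA damage repair.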

[9] = NCI Yeast Anticancer Drug Screen. Data for the CLN2oe strain (AID 163);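 also: 0% = growth of vehicle-only control cultures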; conditions: S. cerevisiae CLN2oe strain, hits give high values
In short: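 Growth of a genetically modified yeast strain is measured after compound exposure and compared with cultures given vehicle alone.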

[10] = NCI Yeast Anticancer Drug Screen. Data for the cln2 rad14 strain (AID 165);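 also: 0% = growth equal to vehicle treated cultures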; conditions: S. cerevisiae cln2 rad14 strain, hits give high values
In short: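 Compounds are applied to the cln2 rad14 yeast strain, and growth is then compared with that of vehicle-treated cultures to give inhibition.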

[11] = NCI Yeast Anticancer Drug Screen. Data for the bub3 strain (AID 167); conditions: S. cerevisiae bub3 mutant strain, hits give high values
In short: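 In this screen, a yeast mutant lacking normal mitotic checkpoint function is challenged with compound. Relative growth versus vehicle gives the inhibition value.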

[12] = NCI Yeast Anticancer Drug Screen. Data for the wt2 strain (AID 169);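 also: 0% = growth of vehicle-treated yeast cultures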; conditions: S. cerevisiae wt2 strain growth inhibition, hits give high values
In short: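 This strain belongs to a panel of yeast strains with defined genetic alterations in DNA damage repair or cell cycle control. Compounds are applied, and growth inhibition is measured against vehicle-treated cultures.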

[13] = NCI Yeast Anticancer Drug Screen. Data for the mlh1 strain (AID 171);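 also: 0% = growth of vehicle-treated control cultures of the same strain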; conditions: S. cerevisiae mlh1 strain growth inhibition, hits give high values
In short: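 Growth of the mutant yeast strain after compound exposure, expressed as inhibition relative to vehicle-only controls.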

[14] = NCI Yeast Anticancer Drug Screen. Data for the sgs1 strain (AID 173);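 also: 0% = growth of vehicle-only control cultures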; conditions: S. cerevisiae sgs1 mutant, hits give high values
In short: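 Growth of a yeast strain bearing a defined genetic alteration is measured after compound treatment. Inhibition is expressed relative to vehicle-only controls.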

[15] = NCI Yeast Anticancer Drug Screen. Data for the mlh1 rad18 strain (AID 175); conditions: S. cerevisiae mlh1 rad18 strain growth inhibition, hits give high values
In short: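 Read-out is yeast growth inhibition, calculated against vehicle-only controls. The compound was applied to a strain engineered with DNA damage repair alterations.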

[16] = NCI Yeast Anticancer Drug Screen. Data for the rad18 strain (AID 177); conditions: S. cerevisiae rad18 mutant growth inhibition, hits give high values
In short: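 Growth of the mutant yeast strain after compound exposure, normalised to vehicle-only cultures.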

[17] = at 5.0 µM (retest, dose inferred, filed as 0.5)
[18] = at 50.0 µM (retest, dose inferred, filed as 5.0)

Measured: growth inhibition

Nc1ccc2cc(Br)ccc2c1Br
active: [6]; at 50.0 µM 90.2% | [11]; at 50.0 µM 88.5% | [15]; at 50.0 µM 91.2%
inactive: [1]; at 1.2 µM -6% | [1]; at 3.7 µM 1% | [1]; at 11.0 µM 1% | [1]; at 33.0 µM 3% | [1]; at 100.0 µM 52% | [2]; at 1.2 µM -2% | [2]; at 3.7 µM -3% | [2]; at 11.0 µM -3% | [2]; at 33.0 µM -5% | [2]; at 100.0 µM -1% | [3]; at 1.2 µM 1% | [3]; at 3.7 µM 7% | [3]; at 11.0 µM 23% | [3]; at 33.0 µM 19% | [3]; at 100.0 µM 49% | [4]; at 1.2 µM -4% | [4]; at 3.7 µM -1% | [4]; at 11.0 µM -1% | [4]; at 33.0 µM -1% | [4]; at 100.0 µM 4% | [5]; at 1.2 µM -2% | [5]; at 3.7 µM 1% | [5]; [17] 13% | [5]; at 11.0 µM 8% | [5]; at 33.0 µM 2% | [5]; [18] 27% | [5]; at 50.0 µM 4.6% | [5]; at 100.0 µM 26% | [6]; at 1.2 µM 0% | [6]; at 3.7 µM -1% | [6]; [17] -5% | [6]; at 11.0 µM -2% | [6]; at 33.0 µM -2% | [6]; [18] 1% | [6]; at 100.0 µM 1% | [7]; at 1.2 µM -6% | [7]; at 3.7 µM 0% | [7]; at 11.0 µM 7% | [7]; at 33.0 µM 5% | [7]; at 100.0 µM 26% | [8]; [17] 15% | [8]; [18] 14% | [8]; at 50.0 µM 18% | [9]; at 1.2 µM -2% | [9]; at 3.7 µM -2% | [9]; at 11.0 µM -3% | [9]; at 33.0 µM -5% | [9]; at 100.0 µM 2% | [10]; [17] 3% | [10]; [18] 9% | [10]; at 50.0 µM -23% | [11]; at 1.2 µM 3% | [11]; at 3.7 µM 3% | [11]; [17] 22% | [11]; at 11.0 µM 1% | [11]; at 33.0 µM 4% | [11]; [18] 47% | [11]; at 100.0 µM 6% | [12]; at 1.2 µM -1% | [12]; at 3.7 µM -8% | [12]; at 11.0 µM -5% | [12]; at 33.0 µM -6% | [12]; at 100.0 µM 28% | [13]; at 1.2 µM -2% | [13]; at 3.7 µM 1% | [13]; at 11.0 µM 3% | [13]; at 33.0 µM 1% | [13]; at 100.0 µM 20% | [14]; at 1.2 µM -24% | [14]; at 3.7 µM -22% | [14]; at 11.0 µM -17% | [14]; at 33.0 µM -9% | [14]; at 100.0 µM 30% | [15]; [17] 28% | [15]; [18] 57% | [16]; at 1.2 µM -4% | [16]; at 3.7 µM -1% | [16]; at 11.0 µM 7% | [16]; at 33.0 µM -3% | [16]; at 100.0 µM 20%

O=C(O)C1CCCCC1c1c2ccc(=O)cc-2oc2cc(O)ccc12 (stereo unspecified)
inactive: [1]; at 1.2 µM 2% | [1]; at 3.7 µM -3% | [1]; at 11.0 µM 1% | [1]; at 33.0 µM 39% | [2]; at 1.2 µM -24% | [2]; at 3.7 µM -19% | [2]; at 11.0 µM -21% | [2]; at 33.0 µM 12% | [3]; at 1.2 µM 11% | [3]; at 3.7 µM 16% | [3]; at 11.0 µM 16% | [3]; at 33.0 µM 22% | [3]; at 100.0 µM 38% | [4]; at 1.2 µM 15% | [4]; at 3.7 µM 16% | [4]; at 11.0 µM 21% | [4]; at 33.0 µM 46% | [5]; at 1.2 µM 16% | [5]; at 3.7 µM 19% | [5]; [17] 52% | [5]; at 11.0 µM 9% | [5]; at 33.0 µM 28% | [6]; at 1.2 µM -3% | [6]; at 3.7 µM -1% | [6]; [17] 59% | [6]; at 11.0 µM 3% | [6]; at 33.0 µM 17% | [7]; at 1.2 µM -21% | [7]; at 3.7 µM -20% | [7]; at 11.0 µM -18% | [7]; at 33.0 µM 0% | [8]; [17] 10% | [9]; at 1.2 µM 13% | [9]; at 3.7 µM 14% | [9]; at 11.0 µM 12% | [9]; at 33.0 µM 37% | [10]; [17] 43% | [11]; at 1.2 µM 14% | [11]; at 3.7 µM 22% | [11]; [17] 44% | [11]; at 11.0 µM 27% | [11]; at 33.0 µM 55% | [12]; at 1.2 µM -20% | [12]; at 3.7 µM -18% | [12]; at 11.0 µM -7% | [12]; at 33.0 µM 15% | [13]; at 1.2 µM -26% | [13]; at 3.7 µM -21% | [13]; at 11.0 µM -16% | [13]; at 33.0 µM -1% | [14]; at 1.2 µM -17% | [14]; at 3.7 µM -15% | [14]; at 11.0 µM -15% | [14]; at 33.0 µM 13% | [15]; [17] 47% | [16]; at 1.2 µM -12% | [16]; at 3.7 µM -18% | [16]; at 11.0 µM -3% | [16]; at 33.0 µM 25%
active: [1]; at 100.0 µM 93% | [2]; at 100.0 µM 91% | [4]; at 100.0 µM 95% | [5]; [18] 95% | [5]; at 50.0 µM 86.3% | [5]; at 100.0 µM 90% | [6]; [18] 94% | [6]; at 50.0 µM 86.8% | [6]; at 100.0 µM 92% | [7]; at 100.0 µM 92% | [8]; [18] 77% | [8]; at 50.0 µM 89.5% | [9]; at 100.0 µM 94% | [10]; [18] 87% | [10]; at 50.0 µM 86.4% | [11]; [18] 88% | [11]; at 50.0 µM 86.7% | [11]; at 100.0 µM 92% | [12]; at 100.0 µM 94% | [13]; at 100.0 µM 86% | [14]; at 100.0 µM 91% | [15]; [18] 93% | [15]; at 50.0 µM 81.5% | [16]; at 100.0 µM 93%
